# G9a inh: inhibitors of human histone lysine methyltransferase G9a; Q96KQ7; 8.8% of 350,000 active; AID 504332; Potency, µM (doses to about 102 µM), inactives show at the top dose activity, negative = inhibition, hits mostly inhibitors; G9a H3K9 monomethylation, AlphaScreen, 2 h; further: on the % scale 0 is the no-effect control and ±100 the full control effect; nearly all actives have a fitted effect of over 75% in size
# Target sequence (Q96KQ7 913-1193 limits assumed): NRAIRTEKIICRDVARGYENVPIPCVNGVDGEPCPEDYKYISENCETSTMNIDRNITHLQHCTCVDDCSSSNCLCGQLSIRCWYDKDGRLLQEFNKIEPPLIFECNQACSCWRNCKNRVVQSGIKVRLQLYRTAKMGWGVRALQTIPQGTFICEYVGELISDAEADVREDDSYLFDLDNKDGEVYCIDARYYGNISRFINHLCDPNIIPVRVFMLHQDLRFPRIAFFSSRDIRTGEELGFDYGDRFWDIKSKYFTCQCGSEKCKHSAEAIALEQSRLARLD
#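 Step 1: enzyme (final 20 nM) with compound, 15 min RT. Step 2: substrate peptide 500 nM and SAM 20 uM, 2 h RT. Step 3: anti-H3K9me1 antibody and AlphaScreen beads, 10 min, then plate read.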
# JMJD2A Tudor inh: blocks the human JMJD2A Tudor domain | Potency, µM (series often up to 114 µM), for the others: top-dose activity change, negative = inhibition, actives largely listed as inhibitors | O75164 | AlphaScreen JMJD2A-Tudor / H3K4me3 peptide binding | 4.4% of 390,000 active; further: on the % scale 0 is the no-effect control and ±100 the full control effect; nearly all actives have a fitted effect of over 50% in size
# GLS inh: glutaminase GLS (human) inhibition; GLS enzymatic activity, qHTS titration; 0.21% of 410,000 active; AID 624170; Potency, µM (titrated, usually from 45.5 µM), inactives show at the top dose activity change, negative = inhibition, actives largely listed as inhibitors; O94925; further: on the % scale 0 is the no-effect control and ±100 the full control effect
#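 Enzyme dispensed in phosphate buffer (45 mM, pH 8.2, 0.02% Tween-20), compounds pinned in, then 1 mM L-glutamine solution and the glutamate oxidase–HRP–Amplex Red mix added; fluorescence read immediately and again after 30 min at room temperature.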
# BAZ2B block: blocks human BAZ2B; Q9UIF8; Potency, µM (doses to about 114 µM), inactives show top-dose activity change, negative = inhibition, hits mostly inhibitors; AlphaScreen BAZ2B-H3K14Ac peptide displacement; 4.4% of 360,000 active; further: on the % scale 0 is the no-effect control and ±100 the full control effect; nearly all actives have a fitted effect of over 60% in size
#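 BAZ2B (50 nM) with biotin-H3(5-23)K14Ac peptide (50 nM) in PBS pH 7.4, 0.01% Tween-20, preformed 30 min, then compound 30 min at room temperature; top concentration 110uM. AlphaScreen streptavidin donor/nickel chelate acceptor beads (10 ug/mL final), 20 min dark, signal read.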
# HP1b chromo inh: blocks HP1-beta chromodomain binding to methylated histone tails | AlphaScreen HP1-beta / biotin-H3K9me3 peptide binding | P83916 | Potency, µM (doses to about 114 µM), inactives show top-dose activity change, negative = inhibition, usual class: inhibitors | 0.56% of 390,000 active; further: nearly all actives have a fitted effect of over 70% in size
# Target sequence (P83916 whole entry, looked up): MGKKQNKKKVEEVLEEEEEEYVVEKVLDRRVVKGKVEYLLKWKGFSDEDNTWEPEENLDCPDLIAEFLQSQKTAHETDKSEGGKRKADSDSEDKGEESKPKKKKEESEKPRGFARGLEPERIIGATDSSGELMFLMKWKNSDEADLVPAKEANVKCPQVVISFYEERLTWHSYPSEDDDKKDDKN
#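 AlphaScreen: HP1-beta (50 nM) preformed 30 min with biotin-H3(1-18)K9me3 peptide (50 nM) in PBS pH 7.4, 0.01% Tween-20. Compound added for 30 min at RT, then streptavidin donor/nickel chelate acceptor beads (10 ug/mL) for 30 min.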
# An asterisk follows results filed as active; ? = inconclusive; . = no result shown; [ ] = remark or other dose. A selection: hits, their analogues and other compounds. The true share with any hit is near 10%. The call rests on the fitted dose curve; in most records, active means well fitted curve in the direction sought with a large enough effect; inconclusive means small, poorly fitted or top-dose-only effect, or another doubt; inactive means no such curve, though single readings can be large; an effect the other way counts as inactive or inconclusive. Potency means the concentration at half of the fitted maximal effect.
SMILES,G9a inh,JMJD2A Tudor inh,GLS inh,BAZ2B block,HP1b chromo inh
COc1ccc(Cn2nnnc2C(c2ccccc2Cl)N2CCN(C)CC2)cc1 (stereo unspecified),-46.7%[12.7 µM],-35.8%,7.2%,-12.8%,21.3%
Cc1ccc(N=C2NC(=O)S/C2=C\c2ccco2)cc1,?,17.8µM*,-5.3%,63.1µM*,0.8%
COc1cc(OC)cc(-c2c(-c3cccs3)c3cc(-c4ccc(N(C)C)nc4)ccc3n2C)c1,3.1%[0.501 µM],?,-7.6%,56.2µM*,14.1%
CC(=O)[C@@H]1[C@@H]2C(=O)N(c3ccccc3F)C(=O)[C@@H]2[C@H]2c3ccccc3C=NN12,50.1µM*,-11.5%,134.2%,-1.7%,35.7%
O=C(NCc1ccc2c(c1)OCO2)C(C(=O)c1ccccc1)n1cc(Cl)ccc1=O (stereo unspecified),50.1µM*,-6.9%,10.6%,-5.3%,34.0%
CC(=O)NCCCN(Cc1ccc(Cl)c(Cl)c1)c1ccc(Br)cn1,.,-17.0%,.,.,20.0%
CC(=O)Nc1ccc(S(=O)(=O)N2CCC(C(=O)NCCC(=O)Nc3nccs3)CC2)cc1,12.7%,-2.1%,-1.4%,-9.3%,48.2%
O=C1c2cc(S(=O)(=O)N3CCOCC3)ccc2-c2ccc(S(=O)(=O)N3CCOCC3)cc21,.,-26.2%,.,.,28.4%
Cn1c(Sc2ccc(C(=O)O)cc2[N+](=O)[O-])nnc1-c1ccccc1,0.8%[59 µM],28.2µM*,-10.3%,-12.7%,-2.0%
OC(c1ccc(Cl)cc1)c1nccc2ccccc12 (stereo unspecified),39.8µM*,-26.9%,-0.7%,-37.8%,20.8%
Cc1c(O)c(CN2CCCC2)cc2c1oc(=O)c1ccccc12,22.4µM*,?,54.3%,7.4%,11.7%
CS(=O)(=O)N1CCN(c2ccc(NC(=O)C(c3ccccc3)c3ccccc3)cc2)CC1,8.91µM*,-19.9%,6.2%,0.1%,0.9%
COC(=O)C1CSC(C(=O)OC)N1C(=O)Nc1c(C)cccc1C (stereo unspecified),15.7%[59 µM],-19.9%,13.0%,10.3%,8.5%
CCC(=O)N(CCc1ccc(S(N)(=O)=O)cc1)C1CC(=O)N(c2ccc(OC)cc2)C1=O (stereo unspecified),56.2µM*,-6.5%,-2.3%,-5.0%,22.7%
Cc1cccc(C)c1NC(=O)c1sc(N)nc1-c1ccccc1,5.8%,-12.4%,1.8%,-3.9%,60.6%
CCCNC(=O)OC[C@H]1O[C@H](CCO/N=C(\C)CCN2CCc3nc(-c4ccccc4)c(-c4ccccc4)cc3C2)C=C[C@@H]1Oc1ccc(OC)cc1,?,.,.,-35.3%,.
COc1ccc(C(=O)Nc2nc3nc(C)c(Cl)c(=O)n3[nH]2)cc1,-0.6%[59 µM],-11.3%,7.1%,-9.0%,20.4%
COc1ccc(CN(CCN(C)C)Cc2ccccc2)c(OC)c1,8.91µM*,2.51µM*,-11.8%,79.4µM*,-38.6%
COc1ccc(C(=O)Nc2cc(C)c(O)c(-c3nc4ccccc4s3)c2)cc1OC,1.1%[59 µM],-9.0%,-9.5%,-14.7%,39.6%
COc1ccc(CC(NC(C)=O)C(=O)NC2CCN(C(=O)Nc3ccccc3Cl)CC2)cc1OC (stereo unspecified),1.7%,-13.6%,-20.6%,4.8%,12.1%
CCC(=O)NC(c1ccc(OC)c(OC)c1)c1cc(Cl)c2cccnc2c1O (stereo unspecified),.,-24.0%,-6.8%,39.8µM*,41.3%
COc1cccc(NC(=O)CN(C)CC(=O)Nc2ccccc2-c2ccccc2)c1,14.1µM*,22.4µM*,6.0%,79.4µM*,?
S=C(NCc1cccs1)Nc1cccc(Cl)c1Cl,-6.6%,1.7%,4.6%,2.4%,20.2%
CCN1CC2=C(OC(N)=C(C#N)C2c2ccccc2)/C(=C\c2ccccc2)C1 (stereo unspecified),-12.9%[59 µM],-32.8%,35.0%,?,-22.6%
COc1cc2ccccc2cc1C(=O)Nc1ccc(N2CCN(C)CC2)cc1,?,?,.,?,-6.5%
SMILES,G9a inh,JMJD2A Tudor inh,GLS inh,BAZ2B block,HP1b chromo inh
O=C(c1cccc(N2C(=O)c3ccccc3C2=O)c1)N1CCCCCC1,22.4µM*,0.0%,-2.6%,?,44.4%
Cc1ccccc1Nc1nnc(SCC(=O)c2c(N)n(C3CC3)c(=O)[nH]c2=O)s1,10µM*,-9.0%,5.0%,11.5%,24.5%
NC(=O)CC1(CC(=O)O)CCCCC1,-7.0%[2.33 µM],-9.9%,0.9%,-27.6%,24.8%
CCc1c(O)nc(SCC(=O)Nc2ccc(Br)cc2)n(-c2ccc(C)cc2)c1=O,.,-21.8%,-0.1%,?,14.8%
Cc1c(NC(=S)NC(=O)c2cccc(Br)c2)c(=O)n(-c2ccccc2)n1C,.,-9.6%,19.8%,1.3%,6.0%
O=C(c1cc(-c2ccccc2)nc2ccccc12)N1CCN(c2ccccc2O)CC1,.,?,7.08µM*,-38.5%,1.5%
N#Cc1ccc(NC(=S)/N=C(\N)c2ccccc2)cc1,.,.,-8.5%,.,.
C(=N\Nc1nc(-c2ccccc2)cs1)/c1ccncc1,50.1µM*,?,?,?,-4.8%
CCC(CC)C(=O)Oc1c(C(=O)N(C)C)cccc1-c1ccccc1,.,-19.6%,-12.7%,.,-15.0%
CCN1CCOC(=O)C1CC(=O)Nc1cc(C)cc(C)c1 (stereo unspecified),3.55µM*,-14.9%,1.0%,-11.5%,28.3%
CC(C)Cc1cc(C(=O)Nc2c(F)cc(F)cc2Br)no1,12.1%[59 µM],0.0%,4.5%,11.5%,42.6%
Cc1nc(N2CCC(C)CC2)c2oc3ccccc3c2n1,7.9%[12.7 µM],1.0%,-1.2%,-4.9%,48.3%
